Laboratory results: PubChem BioAssay (NCI)
Compounds without any hit were thinned out: in the full panel of roughly 83,000, 20% have a hit.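 Negative percent growth values reflect cell death: -40 means 40% of the cells present at the start died, and -100 means all died.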 Unmarked numbers belong to inactive results. Activity calls are given as the source filed them. How the source made its calls: active means growth percent below 10; inactive means the rest.

What was measured:
Experiment in all cases: NCI-60 one-dose screen, 48 h (100 = growth as untreated, 0 = no growth, -100 = all killed)
Conditions in all cases: 10 µM
NCI-H23 lung = system: NCI-H23 lung
NCI-H226 lung = system: NCI-H226 lung
HOP-62 NSCLC = system: HOP-62 NSCLC
NCI-H460 lung = system: NCI-H460 lung
NCI-H522 lung = system: NCI-H522 lung
A549/ATCC NSCLC = system: A549/ATCC NSCLC
786-0 renal = system: 786-0 renal
COLO 205 colon = system: COLO 205 colon
DU-145 prostate = system: DU-145 prostate
K-562 leukemia = system: K-562 leukemia
MDA-MB-231 breast = system: MDA-MB-231 breast
RXF 393 renal = system: RXF 393 renal
SF-268 CNS = system: SF-268 CNS
SF-295 CNS = system: SF-295 CNS
SF-539 CNS = system: SF-539 CNS
UACC-257 melanoma = system: UACC-257 melanoma
M14 melanoma = system: M14 melanoma
MALME-3M melanoma = system: MALME-3M melanoma
HOP-92 NSCLC = system: HOP-92 NSCLC

SMILES | growth (NCI-H23 lung) | growth (NCI-H226 lung) | growth (HOP-62 NSCLC) | growth (NCI-H460 lung) | growth (NCI-H522 lung) | growth (A549/ATCC NSCLC) | growth (786-0 renal) | growth (COLO 205 colon) | growth (DU-145 prostate) | growth (K-562 leukemia) | growth (MDA-MB-231 breast) | growth (RXF 393 renal) | growth (SF-268 CNS) | growth (SF-295 CNS) | growth (SF-539 CNS) | growth (UACC-257 melanoma) | growth (M14 melanoma) | growth (MALME-3M melanoma) | growth (HOP-92 NSCLC) [%]
Cc1c2c(nn1C(=O)c1nn(-c3ccc(Cl)cc3)cc1O)-c1ccccc1CC2 | 16.6% | 22% | 23.7% | 9.48% (active) | -8.04% (active) | 21.8% | 21.1% | -4.51% (active) | 24.1% | -11.5% (active) | 38.1% | 31.8% | 33.9% | -15.1% (active) | 9.85% (active) | -1.88% (active) | 27.2% |  | 
Cc1ccc(NC(=O)N2CCCCC2)cc1[N+](=O)[O-] | 91.1% | 94.9% | 84.2% | 108% | -29.1% (active) | 39.5% | 102% | 99.4% | 108% | 106% | 95.5% | 106% | 81.1% |  | 92.6% | -0.113% (active) | 90.8% |  | 
CS(=O)(=O)c1nccc(-c2c(-c3cccc(OCc4ccc(F)cc4)c3)nc3sccn23)n1 | 53% | 55.5% | 90.1% | 98.8% | 24.4% | 104% | 79.5% | 91.2% | -53.8% (active) | 47.3% | 77.5% | 79.6% | 90.2% | 105% | 104% | 17% | 71.2% | 60.4% | 
C#CC(C)(O)[C@@H]1C[C@H](CC(=O)O)C1(C)C (some centres undefined) | 98% | 111% | 112% | 116% |  | 113% | 110% | 122% | 112% | 118% | 113% | 134% | 105% | 103% | 99.7% | 105% | 105% |  | 114
COc1cc2cc(Oc3ccc(NC(=O)c4ccccc4)cc3)c(C)nc2cc1OC | 83.5% | 9.16% (active) | 43.8% | 94.8% | 7.6% (active) | 89.6% | 118% | 109% | 100% | 88.1% | 66% | 53.3% | 65.5% | 72.2% | 97.6% | 95.2% | 121% | 93.6% | 
CC(C)(O)CCl | 109% | 96.7% | 107% | 102% |  |  | 114% | 126% | 109% | 106% | 99.8% | 117% | 111% | 97.9% | 99.8% | 91.9% | 108% | 116% | 114
CC(=O)Nc1ccc(S(=O)(=O)N/N=C(\C)c2ccc(C)cc2C)cc1 | 105% | 107% | 100% | 106% | 91.1% | 99.9% | 105% | 103% | 112% | 94.9% | 113% | 129% | 104% |  | 98.3% | 95.1% | 106% |  | 
COc1cccc2ccc(CC(O)(c3ccccc3)c3ccccc3)nc12 | 89.6% | 71.2% | 86.8% | 90.8% | 93.5% | 95.5% | 96.7% | 95.4% | 98.1% | 91.9% | 85% | 108% | 93.7% | 86.4% | 103% | 95.5% | 94.3% | 101% | 
CC1C(=NC(=O)c2cnccn2)C(C)C(c2ccc(Cl)cc2)NC1c1ccncc1 (centres undefined) | 94% | 101% | 97.7% | 108% | 70.9% | 92.9% | 90.8% |  | 114% |  | 97% | 100% | 108% | 117% | 86.1% | 94.3% | 91.9% |  | 
Brc1ccc2c(c1)-c1ccccc1C1=NCCN12 | -8.64% (active) | -14.2% (active) | -24.3% (active) | -47.4% (active) | -61.9% (active) | -18.8% (active) | -32.7% (active) | -54% (active) | -21.1% (active) | 4.71% (active) | -7.62% (active) | -62.6% (active) | -2.39% (active) | -50.7% (active) | -1.45% (active) | -23.9% (active) |  | -31.5% (active) | 
COc1ccc(-c2nc(-c3nc4ccc(C)cc4[nH]3)cc3c2[nH]c2ccccc23)cc1 | 39% | 63.9% | 55.3% | 32.8% |  | 28% | 69.9% | 46.9% | 41.4% | 17% | 15.8% | 27.9% | 50.3% | 25.5% | 50.2% | 69.6% | 31.5% |  | 33
Cc1nn(-c2ccccc2)c2nc(Cl)c(C=O)c(-c3ccccc3)c12 | 80.6% | 93.3% | 115% | 94% |  | 78.3% | 94.5% | 121% | 101% | 77.3% | 96.5% | 105% | 90.2% |  |  | 98.3% | 111% |  | 65.7
CC(C)C1=C(O)C2=C(C(=O)C1=O)[C@@]1(C)CCCC(C)(C)[C@@H]1CC2 | 65.8% | 83.5% | 70.6% | 37.6% |  | 62.1% | 78.7% | 92.7% | 81.6% |  | 103% | 84.3% | 63.4% | 43.3% | 90% | 78.7% | 80.7% |  | 53.6
COc1ccc2c(c1)C(=O)/C(=C/c1ccc([N+](=O)[O-])o1)O2 | -59% (active) | -13.7% (active) | -45.3% (active) | -46.8% (active) | -85% (active) | -5.34% (active) | -71% (active) | -81.6% (active) | -85% (active) | -34.8% (active) | -76.9% (active) | -78.3% (active) | -72.7% (active) | 3.29% (active) | -49.8% (active) | -85.6% (active) | -64.2% (active) | -77.8% (active) | 
CSc1nc2c(c(=O)n1C)CN(Cc1ccccc1)C(=O)CN2 | 93.5% | 96% | 82.7% | 106% | 79.6% | 91% | 91.9% | 113% | 109% | 85.2% | 96.8% | 75.2% | 104% | 103% | 91.1% | 86.9% | 88.6% |  | 
CSc1nc(S(C)(=O)=O)nc2[nH]c(=O)[nH]c12 | 98.8% | 101% | 98.2% | 116% |  | 106% | 107% | 106% | 116% | 108% | 89.7% | 110% | 101% |  | 99.1% | 105% | 96.7% |  | 97.5
CCN(CC)c1ccc(/C=C2\SC(=O)C(Nc3nnc(-c4cccnc4SCc4ccccc4)o3)C2=O)cc1 (centres undefined) | 21.7% | 20.1% | 30.5% | 3.5% (active) | -17.6% (active) | 12.2% |  |  | 28.9% | 14.5% | 39.4% | -13.2% (active) | 57.3% | 12.2% | 13.8% | 56.9% | -11.6% (active) | 57.9% | 
